# ± gives the standard deviation.
# B1: H3 20-32 L A T K A A Rme Kac S A P A T (peptide)
# chain: LATKAARKSAPAT
# B2: H3 20-32 L A T K A A Rcit Kme S A P A T (peptide)
# chain: LATKAARKSAPAT
# B3: H3 20-32 L A T K A A R Kme3 Sph A P A T (peptide)
# chain: LATKAARKSAPAT
# B4: H3 20-32 L A T K A A Rme2a Kme S A P A T (peptide)
# chain: LATKAARKSAPAT
# B5: H3 20-32 L A T K A A Rcit K S A P A T (peptide)
# chain: LATKAARKSAPAT
# B6: H3 20-32 L A T K A A Rme2a Kac S A P A T (peptide)
# chain: LATKAARKSAPAT
# B7: H3 20-32 L A T K A A R Kme Sph A P A T (peptide)
# chain: LATKAARKSAPAT
# B8: H3 20-32 L A T K A A R Kme2 S A P A T (peptide)
# chain: LATKAARKSAPAT
# B9: H3 20-32 L A T K A A Rme Kme3 S A P A T (peptide)
# chain: LATKAARKSAPAT
# B10: H3 20-32 L A T K A A Rme Kme S A P A T (peptide)
# chain: LATKAARKSAPAT
# Tests used:
# Assay in all cases: peptide microarray binding signal (635 nm), min-max normalized on array (fraction of array maximum); higher = stronger binding
# Conditions in all cases: peptide region: H3 20-32
# [1] = target: T1, HaloTag-ATRX ADD domain (163-292)
# T1 chain: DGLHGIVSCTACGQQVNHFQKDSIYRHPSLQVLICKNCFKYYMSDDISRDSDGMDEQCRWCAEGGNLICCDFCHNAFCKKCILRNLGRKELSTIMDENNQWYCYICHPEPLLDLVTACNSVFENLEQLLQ
# Summary of the method: (§1)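 Triplicate spots of histone 13-mer peptide–cellulose conjugates with a Cy3 tracer were printed on nitrocellulose and probed for 1 h at 4°C with biotin-labelled HaloTag reader fusions (10 nM to 1 μM) plus streptavidin-Alexa Fluor 647 or rabbit histone antibodies (1:10,000 to 1:2,000) plus anti-rabbit Alexa 647. An Axon GenePix 4000B read the 635 nm channel. Binding signal is the spot-triplicate mean intensity after min-max scaling within each library.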
# [2] = target: HaloTag-ING2 PHD (mouse Ing2 200-280)
# Summary of the method: as §1
# [3] = target: anti-H3K4me3 antibody ab8580
# Summary of the method: as §1
# [4] = target: anti-H3K9me3 antibody ab8898
# Summary of the method: as §1
# [5] = peptide modifications: H3R26me1 H3K27ac, binder concentration: 1:2,000 dilution
# [6] = peptide modifications: H3R26me1 H3K27ac, binder concentration: 1:10,000 dilution
# [7] = peptide modifications: H3R26cit H3K27me1, binder concentration: 1:2,000 dilution
# [8] = peptide modifications: H3R26cit H3K27me1, binder concentration: 1:10,000 dilution
# [9] = peptide modifications: H3K27me3 H3S28ph, binder concentration: 1:2,000 dilution
# [10] = peptide modifications: H3K27me3 H3S28ph, binder concentration: 1:10,000 dilution
# [11] = peptide modifications: H3R26me2a H3K27me1, binder concentration: 1:2,000 dilution
# [12] = peptide modifications: H3R26me2a H3K27me1, binder concentration: 1:10,000 dilution
# [13] = peptide modifications: H3R26cit, binder concentration: 1:2,000 dilution
# [14] = peptide modifications: H3R26cit, binder concentration: 1:10,000 dilution
# [15] = peptide modifications: H3R26me2a H3K27ac, binder concentration: 1:2,000 dilution
# [16] = peptide modifications: H3R26me2a H3K27ac, binder concentration: 1:10,000 dilution
# [17] = peptide modifications: H3K27me1 H3S28ph, binder concentration: 1:2,000 dilution
# [18] = peptide modifications: H3K27me1 H3S28ph, binder concentration: 1:10,000 dilution
# [19] = peptide modifications: H3K27me2, binder concentration: 1:2,000 dilution
# [20] = peptide modifications: H3K27me2, binder concentration: 1:10,000 dilution
# [21] = peptide modifications: H3R26me1 H3K27me3, binder concentration: 1:2,000 dilution
# [22] = peptide modifications: H3R26me1 H3K27me3, binder concentration: 1:10,000 dilution
# [23] = peptide modifications: H3R26me1 H3K27me1, binder concentration: 1:2,000 dilution
# [24] = peptide modifications: H3R26me1 H3K27me1, binder concentration: 1:10,000 dilution
binder,measurement,setting,value
B1,peptide microarray binding signal,"[1]; peptide modifications: H3R26me1 H3K27ac, binder concentration: 50 nM",0.00429 ± 0.00036
same,peptide microarray binding signal,"[1]; peptide modifications: H3R26me1 H3K27ac, binder concentration: 500 nM",0.0144 ± 0.0011
same,peptide microarray binding signal,"[2]; peptide modifications: H3R26me1 H3K27ac, binder concentration: 10 nM",0.0271 ± 0.0026
same,peptide microarray binding signal,"[2]; peptide modifications: H3R26me1 H3K27ac, binder concentration: 100 nM",0.0327 ± 0.0033
same,peptide microarray binding signal,[3]; [5],0.00627 ± 0.0032
same,peptide microarray binding signal,[3]; [6],0.00987 ± 0.00026
same,peptide microarray binding signal,[4]; [5],0.0058 ± 0.00049
same,peptide microarray binding signal,[4]; [6],0.00306 ± 0.00012
B2,peptide microarray binding signal,"[1]; peptide modifications: H3R26cit H3K27me1, binder concentration: 50 nM",0.0118 ± 0.0037
same,peptide microarray binding signal,"[1]; peptide modifications: H3R26cit H3K27me1, binder concentration: 500 nM",0.011 ± 0.002
same,peptide microarray binding signal,"[2]; peptide modifications: H3R26cit H3K27me1, binder concentration: 10 nM",0.0174 ± 0.00085
same,peptide microarray binding signal,"[2]; peptide modifications: H3R26cit H3K27me1, binder concentration: 100 nM",0.0171 ± 0.0017
same,peptide microarray binding signal,[3]; [7],0.00427 ± 0.00087
same,peptide microarray binding signal,[3]; [8],0.00576 ± 0.00078
same,peptide microarray binding signal,[4]; [7],0.00346 ± 0.0001
same,peptide microarray binding signal,[4]; [8],0.002249 ± 2.1e-05
B3,peptide microarray binding signal,"[1]; peptide modifications: H3K27me3 H3S28ph, binder concentration: 50 nM",0.00618 ± 0.00025
same,peptide microarray binding signal,"[1]; peptide modifications: H3K27me3 H3S28ph, binder concentration: 500 nM",0.0125 ± 0.00027
same,peptide microarray binding signal,"[2]; peptide modifications: H3K27me3 H3S28ph, binder concentration: 10 nM",0.0171 ± 0.0012
same,peptide microarray binding signal,"[2]; peptide modifications: H3K27me3 H3S28ph, binder concentration: 100 nM",0.037 ± 0.0095
same,peptide microarray binding signal,[3]; [9],0.0312 ± 0.0057
same,peptide microarray binding signal,[3]; [10],0.0191 ± 0.0066
same,peptide microarray binding signal,[4]; [9],0.104 ± 0.021
same,peptide microarray binding signal,[4]; [10],0.0474 ± 0.0052
B4,peptide microarray binding signal,"[1]; peptide modifications: H3R26me2a H3K27me1, binder concentration: 50 nM",0.00489 ± 1.8e-05
same,peptide microarray binding signal,"[1]; peptide modifications: H3R26me2a H3K27me1, binder concentration: 500 nM",0.00571 ± 0.00016
same,peptide microarray binding signal,"[2]; peptide modifications: H3R26me2a H3K27me1, binder concentration: 10 nM",0.0113
same,peptide microarray binding signal,"[2]; peptide modifications: H3R26me2a H3K27me1, binder concentration: 100 nM",0.0169 ± 0.00094
same,peptide microarray binding signal,[3]; [11],0.00704 ± 0.00042
same,peptide microarray binding signal,[3]; [12],0.00879 ± 0.00091
same,peptide microarray binding signal,[4]; [11],0.00356 ± 0.00021
same,peptide microarray binding signal,[4]; [12],0.00236 ± 3.7e-05
B5,peptide microarray binding signal,"[1]; peptide modifications: H3R26cit, binder concentration: 50 nM",0.00411 ± 8.3e-05
same,peptide microarray binding signal,"[1]; peptide modifications: H3R26cit, binder concentration: 500 nM",0.00633 ± 0.00025
same,peptide microarray binding signal,"[2]; peptide modifications: H3R26cit, binder concentration: 10 nM",0.00824 ± 0.00018
same,peptide microarray binding signal,"[2]; peptide modifications: H3R26cit, binder concentration: 100 nM",0.0125 ± 0.00034
same,peptide microarray binding signal,[3]; [13],0.00296 ± 0.00035
same,peptide microarray binding signal,[3]; [14],0.00285 ± 6.5e-05
same,peptide microarray binding signal,[4]; [13],0.00168 ± 3.3e-05
same,peptide microarray binding signal,[4]; [14],0.00138 ± 1.4e-05
B6,peptide microarray binding signal,"[1]; peptide modifications: H3R26me2a H3K27ac, binder concentration: 50 nM",0.00467 ± 0.00027
same,peptide microarray binding signal,"[1]; peptide modifications: H3R26me2a H3K27ac, binder concentration: 500 nM",0.0126 ± 0.0011
same,peptide microarray binding signal,"[2]; peptide modifications: H3R26me2a H3K27ac, binder concentration: 10 nM",0.0197 ± 0.0013
same,peptide microarray binding signal,"[2]; peptide modifications: H3R26me2a H3K27ac, binder concentration: 100 nM",0.0246 ± 0.0016
same,peptide microarray binding signal,[3]; [15],0.00936 ± 0.0018
same,peptide microarray binding signal,[3]; [16],0.0107 ± 0.00049
same,peptide microarray binding signal,[4]; [15],0.00763 ± 0.0006
same,peptide microarray binding signal,[4]; [16],0.00565 ± 0.00056
B7,peptide microarray binding signal,"[1]; peptide modifications: H3K27me1 H3S28ph, binder concentration: 50 nM",0.00502 ± 0.00011
same,peptide microarray binding signal,"[1]; peptide modifications: H3K27me1 H3S28ph, binder concentration: 500 nM",0.00762 ± 0.00035
same,peptide microarray binding signal,"[2]; peptide modifications: H3K27me1 H3S28ph, binder concentration: 10 nM",0.0135 ± 0.00073
same,peptide microarray binding signal,"[2]; peptide modifications: H3K27me1 H3S28ph, binder concentration: 100 nM",0.0189 ± 0.00035
same,peptide microarray binding signal,[3]; [17],0.00485 ± 0.0004
same,peptide microarray binding signal,[3]; [18],0.00519 ± 0.00023
same,peptide microarray binding signal,[4]; [17],0.00263 ± 0.00013
same,peptide microarray binding signal,[4]; [18],0.00277 ± 0.00013
B8,peptide microarray binding signal,"[1]; peptide modifications: H3K27me2, binder concentration: 50 nM",0.00292 ± 6.9e-05
same,peptide microarray binding signal,"[1]; peptide modifications: H3K27me2, binder concentration: 500 nM",0.003238 ± 2.5e-05
same,peptide microarray binding signal,"[2]; peptide modifications: H3K27me2, binder concentration: 10 nM",0.00567 ± 0.00012
same,peptide microarray binding signal,"[2]; peptide modifications: H3K27me2, binder concentration: 100 nM",0.00581 ± 0.00013
same,peptide microarray binding signal,[3]; [19],0.00193 ± 6.9e-05
same,peptide microarray binding signal,[3]; [20],0.00205 ± 3.8e-05
same,peptide microarray binding signal,[4]; [19],0.00153 ± 0.00012
same,peptide microarray binding signal,[4]; [20],0.00144 ± 3.7e-05
B9,peptide microarray binding signal,"[1]; peptide modifications: H3R26me1 H3K27me3, binder concentration: 50 nM",0.00668 ± 0.00028
same,peptide microarray binding signal,"[1]; peptide modifications: H3R26me1 H3K27me3, binder concentration: 500 nM",0.019 ± 0.0018
same,peptide microarray binding signal,"[2]; peptide modifications: H3R26me1 H3K27me3, binder concentration: 10 nM",0.0343 ± 0.0033
same,peptide microarray binding signal,"[2]; peptide modifications: H3R26me1 H3K27me3, binder concentration: 100 nM",0.0417 ± 0.0052
same,peptide microarray binding signal,[3]; [21],0.0743 ± 0.016
same,peptide microarray binding signal,[3]; [22],0.0599 ± 0.0085
same,peptide microarray binding signal,[4]; [21],0.162 ± 0.016
same,peptide microarray binding signal,[4]; [22],0.0985 ± 0.023
B10,peptide microarray binding signal,"[1]; peptide modifications: H3R26me1 H3K27me1, binder concentration: 50 nM",0.00489 ± 4.8e-05
same,peptide microarray binding signal,"[1]; peptide modifications: H3R26me1 H3K27me1, binder concentration: 500 nM",0.00657 ± 0.0021
same,peptide microarray binding signal,"[2]; peptide modifications: H3R26me1 H3K27me1, binder concentration: 10 nM",0.00794
same,peptide microarray binding signal,"[2]; peptide modifications: H3R26me1 H3K27me1, binder concentration: 100 nM",0.0109 ± 0.00039
same,peptide microarray binding signal,[3]; [23],0.00355 ± 0.00035
same,peptide microarray binding signal,[3]; [24],0.00474 ± 0.00018
same,peptide microarray binding signal,[4]; [23],0.0024 ± 8.4e-05
same,peptide microarray binding signal,[4]; [24],0.001557 ± 1.5e-05
